Measurements: paper PMC4102417

What follows are molecules tested on murine 3T3 fibroblasts (assay: primary screen, percent viability or growth; higher = less effect of the substance).
Experimental: Similarly, for measuring the cytotoxicity concentration (CC50) for 3T3 fibroblast cells, cultures were incubated with drugs for 72 hours and developed using Alamar Blue (Alamar Biosciences Inc, Sacramento, CA) as previously described.

Compound	Mammalian (3T3) cell % growth at 10 uM [%]
O=C1C=CC(=O)c2c(O)cccc21	66.4
CCN(CC)Cc1cc(Nc2ccnc3cc(Cl)ccc23)ccc1O	24.4
O=C(O)CC[N+](=O)[O-]	88.6
COc1cc(O)c2c(=O)cc(-c3ccc(OC)c(-c4c(O)cc(O)c5c(=O)cc(-c6ccc([O-])cc6)oc45)c3)oc2c1.[K+]	4.2
COc1ccc(-c2cc(=O)c3c(O)cc(O)cc3o2)cc1	77.4
CN(C)C(=S)SSC(=S)N(C)C	0.3
OCCN1CCN(CCCN2c3ccccc3Sc3ccc(C(F)(F)F)cc32)CC1	100
COc1ccc(CCN2CCC(Nc3nc4ccccc4n3Cc3ccc(F)cc3)CC2)cc1	100
CC[C@@]1([C@@H]2O[C@@H]([C@H]3O[C@@](O)(CO)[C@H](C)C[C@@H]3C)C[C@@H]2C)CC[C@H]([C@]2(C)CC[C@]3(C[C@H](O)[C@@H](C)[C@@H]([C@@H](C)[C@@H](OC)[C@H](C)C(=O)O)O3)O2)O1	41.3
O=c1c(O)c(-c2ccccc2)oc2ccccc12	85.7
COc1ccc2cc1Oc1ccc(cc1)C[C@H]1c3c(cc4c(c3Oc3cc5c(cc3OC)CCN(C)[C@@H]5C2)OCO4)CCN1C	33.1
CSc1ccc2c(c1)N(CCC1CCCCN1C)c1ccccc1S2 (stereo not shown)	45.7
Clc1ccc(COC(Cn2ccnc2)c2ccc(Cl)cc2Cl)cc1 (stereo not shown)	100
CCCCCCc1ccc(O)cc1O.Nc1c2ccccc2nc2ccccc12	53.7
COc1cc(O)c2c(c1)C(=O)c1cc(C)cc(O)c1C2=O	96.8
CCCCCC(=O)O[C@]1(C(C)=O)CC[C@H]2[C@@H]3CCC4=CC(=O)CC[C@]4(C)[C@H]3CC[C@@]21C	100
C=CC(C)(O)CCC1C(=C)CCC2C(C)(CO)CCCC12C (stereo not shown)	86.1
CCCCCCCC/C=C/CCCCCCCCOP(=O)([O-])OCC[N+](C)(C)C	93.7
C=C1CC[C@@H]2C(CC2(C)C)C(=O)CC[C@H]1O (stereo partly shown)	2.6
CNCCC(Oc1ccc(C(F)(F)F)cc1)c1ccccc1.Cl (stereo not shown)	100

Compound	Mammalian (3T3) cell % growth at 10 uM [%]
CC1(C)C(=O)C=CC2(C)C1CC(O)C1(C)C2CCC2(C)C(c3ccoc3)OC(=O)C3OC321 (stereo not shown)	76
CCC1(O)CC(OC2CC(N(C)C)C(O)C(C)O2)c2c(cc3c(c2O)C(=O)c2c(O)ccc(O)c2C3=O)C1C(=O)OC (stereo not shown)	0.8
CN1CCN(CCCN2c3ccccc3Sc3ccc(C(F)(F)F)cc32)CC1	94.7
C=C1C(=O)C23C(O)C1CCC2C12COC3(O)C(O)C1C(C)(C)CCC2O (stereo not shown)	0.2
CCN(CC)CCOc1ccc2c(c1)C(=O)c1cc(OCCN(CC)CC)ccc1-2	89
CC(=O)Oc1ccc2c(c1)CCC1C2CCC2(C)C1CC(OC(C)=O)[C@@H]2OC(C)=O (stereo partly shown)	60.7
Nc1ccn([C@@H]2O[C@H](CO)[C@@H](O)[C@@H]2O)c(=O)n1	48.4
C#C[C@]1(O)CC[C@H]2[C@@H]3CCC4=Cc5oncc5C[C@]4(C)[C@H]3CC[C@@]21C	90.2
CC(Cc1cccc(C(F)(F)F)c1)NCCOC(=O)c1ccccc1 (stereo not shown)	96.6
COc1cc2c(cc1OC)C1C(=O)c3ccc4c(c3OC1CO2)CC(C(C)C)O4 (stereo not shown)	19.3
O=c1c(-c2cc(O)c(O)c(O)c2)coc2cc(O)c(O)c(O)c12	73.7
CCN(CC)CCOc1ccc(C(=C(Cl)c2ccccc2)c2ccccc2)cc1	100
O=c1cc(-c2ccccc2)oc2cc(O)c(O)c(O)c12	4.9
COc1ccc(Cc2nccc3cc(OC)c(OC)cc23)cc1OC.Cl	93.1
CC1(C)C=CC(=O)C2(C)C1CC(=O)C1(C)C2CCC2(C)C(c3ccoc3)OC(=O)C3OC321 (stereo not shown)	100
N=C(N)c1ccc(OCCCCCOc2ccc(C(=N)N)cc2)cc1.O=S(=O)(O)CCO	94.8
CC(C)CCCC(C)C1CCC2C3CC(=O)C4CC(O)CCC4(C)C3CCC12C (stereo not shown)	100
COc1cc(NC(C)CCCN)c2ncccc2c1.O=P(O)(O)O.O=P(O)(O)O (stereo not shown)	91.1
CCOc1ccc(Cc2nccc3cc(OCC)c(OCC)cc23)cc1OCC	95.1
CC(=O)O[C@]1(C(C)=O)CC[C@H]2[C@@H]3C=C(Cl)C4=CC(=O)CC[C@]4(C)[C@H]3CC[C@@]21C	97.4
